Out of some 310,000 compounds screened, about 2,200 (0.71%) showed an effect of 50% or more. Effects have a minus sign here. Shown is part of a subset that was picked to be rich in strong results.

human ether-à-go-go-related gene (hERG) potassium channel, sequence (Q12809 whole entry, looked up): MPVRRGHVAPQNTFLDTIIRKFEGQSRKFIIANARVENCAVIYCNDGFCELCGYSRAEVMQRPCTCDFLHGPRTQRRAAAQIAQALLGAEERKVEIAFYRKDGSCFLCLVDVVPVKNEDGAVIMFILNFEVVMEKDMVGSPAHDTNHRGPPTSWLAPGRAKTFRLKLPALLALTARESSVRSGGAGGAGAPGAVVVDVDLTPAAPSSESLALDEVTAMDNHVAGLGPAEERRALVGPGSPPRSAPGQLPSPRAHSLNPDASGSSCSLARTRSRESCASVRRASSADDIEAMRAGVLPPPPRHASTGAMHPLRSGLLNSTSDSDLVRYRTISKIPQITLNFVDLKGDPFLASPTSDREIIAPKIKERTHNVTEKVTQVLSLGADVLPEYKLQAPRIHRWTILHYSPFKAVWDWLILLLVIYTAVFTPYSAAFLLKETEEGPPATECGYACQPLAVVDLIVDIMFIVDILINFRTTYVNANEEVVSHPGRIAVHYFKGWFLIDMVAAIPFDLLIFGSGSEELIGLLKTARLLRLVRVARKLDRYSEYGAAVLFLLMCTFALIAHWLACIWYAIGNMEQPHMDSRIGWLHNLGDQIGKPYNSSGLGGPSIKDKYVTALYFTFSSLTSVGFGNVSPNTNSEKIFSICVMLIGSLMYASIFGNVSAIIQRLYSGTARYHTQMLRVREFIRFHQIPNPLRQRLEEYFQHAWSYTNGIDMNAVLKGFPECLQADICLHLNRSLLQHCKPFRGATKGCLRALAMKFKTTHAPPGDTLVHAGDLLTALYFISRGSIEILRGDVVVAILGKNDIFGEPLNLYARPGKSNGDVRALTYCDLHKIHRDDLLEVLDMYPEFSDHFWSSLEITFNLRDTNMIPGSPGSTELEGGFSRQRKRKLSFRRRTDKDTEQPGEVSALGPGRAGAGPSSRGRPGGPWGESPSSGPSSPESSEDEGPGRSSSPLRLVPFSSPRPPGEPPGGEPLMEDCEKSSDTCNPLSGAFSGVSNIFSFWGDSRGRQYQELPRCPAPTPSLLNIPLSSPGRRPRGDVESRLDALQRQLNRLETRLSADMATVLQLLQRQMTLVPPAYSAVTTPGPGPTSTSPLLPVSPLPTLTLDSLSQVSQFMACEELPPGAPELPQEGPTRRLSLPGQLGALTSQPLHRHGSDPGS

This experiment concerns the target human ether-à-go-go-related gene (hERG) potassium channel (human, UniProt Q12809). Description: primary screen, population patch clamp on CHO cells stably expressing hERG; higher = less effect of the substance.
Consider `CS(=O)(=O)Nc1ccc(C2=NN(S(=O)(=O)c3ccc(F)cc3)C(c3ccco3)C2)cc1` (stereo not shown), for which the “hERG current change (%, negative = inhibition) at 1uM” value came out at -15.6%.
Regarding `Cc1ccc(OCC(=O)NC(=S)Nc2ccc(Br)c(C)n2)cc1`, the “hERG current change (%, negative = inhibition) at 1uM” value is reported as 5.89%.
Regarding `COc1ccc(CN(C)CC(=O)Nc2cccc(S(=O)(=O)N(C)c3ccccc3)c2)c(OC)c1`, the “hERG current change (%, negative = inhibition) at 1uM” value was -25%.
For the compound `Cc1ccc(N/C(N)=N/c2nc(C)cc(N3CCCCC3)n2)c(C)c1`, the “hERG current change (%, negative = inhibition) at 1uM” value was -79%.
For `OCCC1CN(Cc2nc3ccccc3s2)CCN1CCc1ccccc1` (stereo not shown), the “hERG current change (%, negative = inhibition) at 1uM” value is -58.3%.
Turning to `O=C(Cn1c(=O)c(C(F)(F)F)nc2ccccc21)N1CCC2(CC1)OCCO2`, the “hERG current change (%, negative = inhibition) at 1uM” value was -0.212%.
As to `Cc1nc2ccccc2nc1CN1CCN(Cc2ccc(F)c(F)c2)C(CCO)C1` (stereo not shown), the “hERG current change (%, negative = inhibition) at 1uM” value was -6.36%.
As to `CCn1c(=NC(=O)CSCC(=O)Nc2nccs2)sc2ccccc21`, the “hERG current change (%, negative = inhibition) at 1uM” value turned out to be 2.45%.
As to `O=C(c1ccc(-c2ccccc2)c(F)c1)C1CCCN(CCCn2cccn2)C1` (stereo not shown), the “hERG current change (%, negative = inhibition) at 1uM” value was determined as -38.6%.
Next, `Cc1ccc2c(CC(=O)N(C)c3c(N)n(Cc4ccccc4)c(=O)[nH]c3=O)coc2c1`: 8.06%.
As for `CC1CCCN(CC(O)COC(c2ccccc2)c2ccccc2)C1` (stereo not shown), the “hERG current change (%, negative = inhibition) at 1uM” value came out at -15%.
Next, `COCC(=O)N(Cc1cc2cc(C)ccc2[nH]c1=O)c1ccc(C)c(C)c1`: 16.4%; `O=C(NN1C(=O)c2ccccc2NC1c1ccc([N+](=O)[O-])o1)c1ccc(Br)cc1` (stereo not shown): -27.2%.
With `CCNC(=S)N1CCN(c2ccc([N+](=O)[O-])cc2)CC1`, the “hERG current change (%, negative = inhibition) at 1uM” value is -50.5%.
Next, `Cc1cccc(NC(=O)C2CCN(S(=O)(=O)c3cccs3)CC2)n1`: 2.08%; `O=C(COC(=O)CCC(=O)c1ccccc1)NCCc1ccccc1`: 4.19%.
For `CCOc1ccc(C(=O)NC2CC3CCCC(C2)N3Cc2ccccc2)cc1` (stereo not shown), the “hERG current change (%, negative = inhibition) at 1uM” value was found to be -20.4%.
With `N#Cc1c(NC(=S)NC(=O)C2CCCC2)sc2c1CCCCC2`, the “hERG current change (%, negative = inhibition) at 1uM” value is given as 10.1%.
Consider `COC(=O)c1ccc(CSc2nncn2C)cc1`, for which the “hERG current change (%, negative = inhibition) at 1uM” value is given as -4.1%.
In the case of `CC(=O)N1CCN(c2ccccc2NC(=O)c2cc(Br)ccc2Cl)CC1`, the “hERG current change (%, negative = inhibition) at 1uM” value turned out to be -27%.
On to `Cc1cc2oc(=O)cc(CN3CCC(C)CC3)c2cc1C`, for which the “hERG current change (%, negative = inhibition) at 1uM” value is reported as 12.8%.
As to `Cl.O=C(CN1CCCC1)NCc1ccccc1`, the “hERG current change (%, negative = inhibition) at 1uM” value is reported as 13.4%.
Next, `COc1ccc(C(CCNCc2ccccc2)c2ccc(F)cc2)cc1` (stereo not shown): -17.7%.
For the compound `CCC(=O)NC1CC2CCCC(C1)N2Cc1ccc(C)cc1` (stereo not shown), the “hERG current change (%, negative = inhibition) at 1uM” value came out at -11.9%.
Consider `CC(C)C[C@@H](CSc1ccc(Br)cc1)N1CCN(CCc2ccccc2)CCC1=O`, for which the “hERG current change (%, negative = inhibition) at 1uM” value is -28.9%.
In the case of `Cn1c(N)c(C(=O)COC(=O)CCCOc2ccc(Cl)cc2Cl)c(=O)n(C)c1=O`, the “hERG current change (%, negative = inhibition) at 1uM” value is listed as 16%.
In the case of `CCCc1[nH]n(-c2nc3ccccc3s2)c(=O)c1C=NCCCN(CC)CC`, the “hERG current change (%, negative = inhibition) at 1uM” value is recorded as -57.6%.
`O=[N+]([O-])c1ccc(CN2CCC(Cc3ccccc3)CC2)cc1`: the “hERG current change (%, negative = inhibition) at 1uM” value was -9.62%.
For `Oc1ccc(/C=N/N2CCCCC2)cc1O`, the “hERG current change (%, negative = inhibition) at 1uM” value was 14.2%.
In the case of `CC(=O)Nc1ccc(S(=O)(=O)N2CCN(c3nc(C)cc(C)n3)CC2)cc1`, the “hERG current change (%, negative = inhibition) at 1uM” value is 14.9%.
With `CCN(CC)CCCN=Cc1c(O)n(Cc2ccccc2)c(=O)c2ccccc12`, the “hERG current change (%, negative = inhibition) at 1uM” value is recorded as -77.3%.
On to `Cc1cccc(CN2CCN(CC(=O)NCCCN3CCN(c4ccc(F)cc4)CC3)C2=O)c1`, for which the “hERG current change (%, negative = inhibition) at 1uM” value is reported as -54.5%.
Next, `COc1ccc(CN2CCNC(=O)C2CC(=O)NCCc2nc(C)c3c(n2)CCC3)cc1C` (stereo not shown): 32.9%.
Consider `O=C(O)C(=O)O.OC(COC(c1ccc(F)cc1)c1ccc(F)cc1)CN1CCCC1` (stereo not shown), for which the “hERG current change (%, negative = inhibition) at 1uM” value was -62%.
Next, `OCCC1CN(C/C(Cl)=C/c2ccccc2)CCN1C1CCCC1` (stereo not shown): -43.4%; `NC(=O)CSc1nc2ccccc2c(=O)n1Cc1ccco1`: -15.1%.
Next, `CNC(=O)C(=O)NCCN1CCN(C(=O)c2ccc([N+](=O)[O-])cc2)CC1`: 9.09%; `O=C(CSc1nc2ccccc2c(=O)n1Cc1ccco1)N1CCN(c2ccccc2)CC1`: -83.6%.
Next, `CN(C)C(=O)CCC(=O)N(C)CC1CCCN(CCc2ccc(F)cc2)C1` (stereo not shown): -0.257%; `CCOc1ccc(N(C(=O)c2cnccn2)C(C(=O)NC2CCCCC2)c2ccc(O)cc2)cc1` (stereo not shown): 12.4%; `OCCCNc1nc(-c2ccccc2)c2cc(Cl)ccc2n1`: 5.65%.
On to `COc1cc(NC(=S)NC(=O)c2ccccc2F)ccc1NC(=O)c1ccco1`, for which the “hERG current change (%, negative = inhibition) at 1uM” value came out at 7.37%.
With `O=C(N/C(=C\c1ccccc1Cl)C(=O)N1CCOCC1)c1ccc([N+](=O)[O-])cc1`, the “hERG current change (%, negative = inhibition) at 1uM” value came out at -31.6%.
Take `O=C(NCc1ccco1)C(NS(=O)(=O)c1cccc2nsnc12)c1ccccc1` (stereo not shown): the “hERG current change (%, negative = inhibition) at 1uM” value is 7.81%.
For the compound `COc1ccc(SC[C@H](Cc2ccccc2)N2CCN(CCc3ccccc3)CCC2=O)cc1`, the “hERG current change (%, negative = inhibition) at 1uM” value was -43.2%.
In the case of `CCCCn1c(SCC(=O)NCc2ccco2)nc2c(sc3ccccc32)c1=O`, the “hERG current change (%, negative = inhibition) at 1uM” value came out at -4.7%.
`COc1ccc(-c2c[n+]3c(n2-c2ccccc2)CCCCC3)cc1.[Br-]`: the “hERG current change (%, negative = inhibition) at 1uM” value was 2.74%.
As to `COCCn1c(SCC(=O)NC2(C#N)CCCCC2)nc2ccccc2c1=O`, the “hERG current change (%, negative = inhibition) at 1uM” value is recorded as -12.8%.
Next, `COc1ccc(NS(=O)(=O)c2ccc(O)c(C(=O)OCC(=O)N3CC(C)OC(C)C3)c2)cc1` (stereo not shown): 12.3%.
Consider `Cc1ccc(-c2cc(C(=O)Nc3ccc(S(=O)(=O)Nc4onc(C)c4C)cc3)[nH]n2)c(O)c1`, for which the “hERG current change (%, negative = inhibition) at 1uM” value is listed as -1.84%.
Next, `CC(C)(C)S(=O)(=O)c1cnc2c(-c3ccsc3)cnn2c1N`: 15.9%.
Turning to `CCOC(=O)C1(CCc2ccccc2)CCN(Cc2cccc3cnccc23)CC1`, the “hERG current change (%, negative = inhibition) at 1uM” value is given as -4.67%.
Next, `Cn1c(CCN2CCN(c3ccccn3)CC2)nc2cc(NC(=O)COc3ccccc3)ccc21`: -67%; `CC(C)c1cc(C(=O)N2CCCC(N3CCN(c4ccc(F)cc4)CC3)C2)no1` (stereo not shown): -36.4%.
Regarding `Cc1ccccc1OCC(=O)N1CCC2(CC1)CC(=O)c1ccccc1O2`, the “hERG current change (%, negative = inhibition) at 1uM” value is recorded as -10.3%.
In the case of `COc1cc(NC(=O)c2ccccc2F)c(OC)cc1NC(=O)CN1CCCCC1.Cl`, the “hERG current change (%, negative = inhibition) at 1uM” value is on record as 1.58%.
Next, `COC(=O)c1cc(NC(=O)CSc2nnc(N)s2)ccc1Cl`: 13.6%; `Cc1oc(-c2ccc(Cl)cc2)nc1CN1CCCC(C(=O)NCc2ccccn2)C1` (stereo not shown): -44.2%; `O=C(COc1ccc2ccc(=O)oc2c1)NCCc1c[nH]c2ccc(F)cc12`: 12.5%.
Next, `CCN1C(=O)N(CC)C2NC(=S)NC21` (stereo not shown): 7.44%; `CN(Cc1cccc2cnccc12)C(=O)c1cc(COc2ccc(F)cc2Cl)on1`: 19.5%; `CCOc1ccc(NC(=O)CN2CCN(CC(=O)Nc3ccc(F)cc3)CC2)cc1`: -87.3%.
For `CCOC(=O)C1(Cc2ccccc2C(F)(F)F)CCN(C(C)CCn2cccn2)CC1` (stereo not shown), the “hERG current change (%, negative = inhibition) at 1uM” value stood at -40.8%.
Next, `Cc1ccc2nc3c(cc(C(=O)NC4CCCC4)c(=N)n3C3CCCCC3)c(=O)n2c1`: -86.2%; `COc1ccc(Cl)cc1N/C(N)=N/c1nc(C)cc(C)n1`: -79.1%.
With `COc1ccc(C(=O)C2CCCN(Cc3cccn3-c3ccccn3)C2)c(OC)c1` (stereo not shown), the “hERG current change (%, negative = inhibition) at 1uM” value is on record as -82.9%.
Next, `Fc1ccc2[nH]c3c(NCCN4CCOCC4)ncnc3c2c1`: 8.84%; `O=C1c2ccccc2C(=O)c2c1cccc2N1CCN(Cc2ccccc2)CC1`: -6.21%.
Next, `COC(=O)c1ccc(OCC(O)CN(CC(C)C)CC(C)C)cc1` (stereo not shown): 6.51%.
`CCOc1cc(C(=O)Nc2cccc3ncccc23)cc(OCC)c1OCC`: the “hERG current change (%, negative = inhibition) at 1uM” value was found to be -2.81%.
Next, `Cl.c1ccc2c(c1)N1CCCN=C1N2CCN1CCCCC1`: -26.2%; `OCCC1CN(Cc2cccc3nccnc23)CCN1Cc1ccc(F)cc1` (stereo not shown): -7.96%.
Next, `CCOC(=O)c1sc2nc(C)nc(NCc3ccccc3)c2c1C`: 16.7%; `COCCCn1c(=N)c(C(N)=S)cc2c(=O)n3cccc(C)c3nc21`: -70.3%.
Next, `CCOC(=O)c1ccc2c(c1)n(CC)c(/C=C/N(C)c1ccccc1)[n+]2CC.[I-]`: -66.2%; `COc1ccc(-c2nc(CS(=O)CC(=O)NCc3ccco3)c(C)o2)cc1` (stereo not shown): -1.89%; `CCCCCn1c(=NC(C)=O)c(C#N)cc2c(=O)n3ccccc3nc21`: 0.0455%.
Regarding `CCOC(=O)N1CCN(C(=O)C2CCCN(Cc3nc(-c4ccc(Cl)cc4)oc3C)C2)CC1` (stereo not shown), the “hERG current change (%, negative = inhibition) at 1uM” value is -57.7%.
In the case of `O=C(OCC(=O)N1CCN(C(=O)c2ccco2)CC1)c1cncc(Br)c1`, the “hERG current change (%, negative = inhibition) at 1uM” value is 6.76%.
Next, `COc1ccc(NC(=O)CCCn2cc([N+](=O)[O-])cn2)cc1`: 1.91%.
With `COc1ccc(/C=N/N2CCN(C3c4ccccc4-c4ccccc43)CC2)cc1OC`, the “hERG current change (%, negative = inhibition) at 1uM” value is reported as 12.9%.
Consider `CCN(CC(=O)Nc1ccc(NC(C)=O)cc1)C(=O)COc1ccccc1-c1ccccc1`, for which the “hERG current change (%, negative = inhibition) at 1uM” value is on record as 12%.
Take `Cc1ccc(-n2c(O)c(C=Nc3ccc(S(=O)(=O)Nc4ncccn4)cc3)c3ccccc3c2=O)cc1C`: the “hERG current change (%, negative = inhibition) at 1uM” value was -2.78%.
Turning to `OCCCC1CCCCN1Cc1nc(Cc2ccccc2Cl)no1` (stereo not shown), the “hERG current change (%, negative = inhibition) at 1uM” value is recorded as -65.5%.
As for `COc1ccc(OC)c(/C=N/N(C)c2ccccc2)c1`, the “hERG current change (%, negative = inhibition) at 1uM” value was determined as 12.4%.

(Values after article PMC4336329 (PLoS ONE, 2015).)
